Screening results: PubChem BioAssay, National Center for Advancing Translational Sciences (NCATS)
This is a sample that favours compounds with a hit; in the whole collection about 1.2% have one here.
Eya2 phos inh: Eya2 (human) phosphatase inhibition. O00167. recombinant Eya2, OMFP fluorescence dephosphorylation (OMFP is methylfluorescein phosphate). Potency, µM (titrated, usually from 76.9 µM), hits mostly inhibitors. 330,000 tested, 0.006% active. AID 488837
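Eya2 protein (added as 0.2 uM solution) was preincubated with compound for 10 min at ambient temperature in 50 mM HEPES pH 7.5, 50 mM NaCl, 5 uM MgCl2, 0.05% BSA, 1 mM DTT. OMFP (added at 50 uM) then reacted 10 min; fluorescence read at 485/525 nm.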
L3MBTL1 inh: inhibitors of human L3MBTL1; AlphaScreen L3MBTL1–H3K9me1 peptide binding; Q9Y468; 230,000 tested, 0.66% active; Potency, µM (top dose mostly 57.1 µM), most hits filed as inhibitors; AID 485360; also: nearly all actives have a fitted effect of over 60% in size
Target sequence (Q9Y468 whole entry, looked up): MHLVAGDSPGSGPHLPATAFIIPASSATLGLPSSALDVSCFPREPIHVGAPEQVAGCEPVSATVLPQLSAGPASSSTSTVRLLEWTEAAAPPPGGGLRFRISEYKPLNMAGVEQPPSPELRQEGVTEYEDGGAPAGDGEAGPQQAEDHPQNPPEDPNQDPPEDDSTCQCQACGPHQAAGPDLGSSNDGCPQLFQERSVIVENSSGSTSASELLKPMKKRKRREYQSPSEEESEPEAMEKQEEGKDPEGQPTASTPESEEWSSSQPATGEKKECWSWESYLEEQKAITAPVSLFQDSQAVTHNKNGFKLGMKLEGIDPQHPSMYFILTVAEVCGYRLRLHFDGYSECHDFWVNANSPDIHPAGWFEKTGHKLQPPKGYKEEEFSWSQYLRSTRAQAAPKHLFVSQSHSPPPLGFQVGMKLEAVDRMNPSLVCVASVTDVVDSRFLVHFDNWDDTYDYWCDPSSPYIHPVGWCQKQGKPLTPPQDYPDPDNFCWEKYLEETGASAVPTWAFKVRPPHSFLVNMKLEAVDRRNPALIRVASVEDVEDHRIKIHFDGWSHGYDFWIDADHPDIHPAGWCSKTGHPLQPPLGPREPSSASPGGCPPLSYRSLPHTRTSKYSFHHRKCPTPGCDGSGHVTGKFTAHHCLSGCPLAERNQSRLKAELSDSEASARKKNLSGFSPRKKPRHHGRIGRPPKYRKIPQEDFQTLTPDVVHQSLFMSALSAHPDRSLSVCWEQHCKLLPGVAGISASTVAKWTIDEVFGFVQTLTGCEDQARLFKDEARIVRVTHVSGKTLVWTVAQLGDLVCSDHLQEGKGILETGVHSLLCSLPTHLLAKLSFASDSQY
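Displacement of a biotinylated histone H3(1-15) peptide monomethylated at Lys9 (75 nM) from L3MBTL1 (50 nM) was measured by AlphaScreen after a 30 min room-temperature compound incubation; cefsulodin titration served as intraplate control.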
Six1-Eya2 blk: inhibitors of human Six1/Eya2 interaction. Q15475+O00167. AlphaScreen GST-Six1/His-Eya2 binding, biochemical; stronger effect = lower value. activity change, % (concentration not given with the values). 360,000 tested, 0.56% active. AID 651725; in the data active = activity change below about -65%; inconclusive = mostly about -30% to -63%
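GST-Six1 + His-Eya2 (5X stock: 250/500 nM); Tris pH 8.0, 300 mM NaCl, 0.05% BSA, 0.02% Tween 20; GSH donor/Ni acceptor beads; 1 h 37 °C dark; AlphaScreen readout.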
uPA generation: blocks generation of uPA at the cell surface. AID 540303. 330,000 tested, 0.31% active. Potency, µM (top dose mostly 38.3 µM), most hits filed as inhibitors. cell surface uPA generation assay, qHTS; active = well fitted inhibition curve with a large enough effect; inconclusive = small, poorly fitted or top-dose-only effect; inactive = no such curve, though single readings can be large or run the other way; tested in mouse RAW 264.7 cells; also: nearly all actives have a fitted effect of over 55% in size
CtBP-E1A inh: blocks the CtBP interaction with E1A; AlphaScreen GST-E1A/His-CtBP binding, 1536-well; stronger effect = lower value; activity change, % (no concentration beside the values); 340,000 tested, 0.49% active; in the data active = activity change below about -65%; inconclusive = mostly about -30% to -63%
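Homogeneous bead-based format: GST-tagged E1A captured on glutathione donor beads, His-tagged CtBP on nickel acceptor beads; compounds precede bead addition by 2 h at 37 °C.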
USP2a block: inhibitors of human ubiquitin-specific protease USP2a; O75604; USP2 core, Ub-CHOP2 coupled fluorogenic reporter, 485/531; Potency, µM (series often up to 38.3 µM), hits mostly inhibitors; 330,000 tested, 0.01% active
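Cell-free coupled assay: 10nM USP2 core preincubated 30min RT with compound in Tris-HCl pH 8.0/CaCl2/CHAPS buffer, then 25nM Ub-CHOP2 and 25nM reporter substrate; fluorescence (Ex 485/Em 531) read after 60min RT, normalized to NEM inhibition, concentration-response curves fitted.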
A number is an active result; – = inactive; ? = inconclusive; · = no result given; ! = a repeat was not active. Unless noted, calls follow the shape of the dose curve; as a rule, active = well fitted curve in the direction sought with a large enough effect; inconclusive = small, poorly fitted or top-dose-only effect, or another doubt; inactive = no such curve, though single readings can be large; an effect the other way counts as inactive or inconclusive.

SMILES	Eya2 phos inh	L3MBTL1 inh	Six1-Eya2 blk	uPA generation	CtBP-E1A inh	USP2a block
CCN(CC)c1ccc(NC(=O)c2cc(Cl)ccc2OC)cc1	–	·	-66	–	?	–
O=C(C[C@H]1C=C[C@@H](NC(=O)c2ccncc2)[C@@H](CO)O1)NCC1CC1	·	·	–	·	–	·
CSC1=NSC2=NC(=O)/C(=C/c3coc4ccc(O)cc4c3=O)C(=N)N12	?	?	-67.0	–	–	?
O=C(Nc1cccc(Br)c1)Oc1cccc2cccnc12	·	·	-90	·	?	·
CSc1ccc(/C=N/Nc2cccc(C(=O)O)c2)cc1	–	5µM	?	–	–	–
O=P(Cc1cc(Br)cc(Br)c1OCCO)(c1ccccc1)c1ccccc1	–	–	–	–	–	–
CCC(=O)N1CCc2cc(Br)cc(S(=O)(=O)CCC(=O)N(C)c3cccc(C)c3)c21	–	28µM	·	·	·	–
Cc1c(C)c2cccnc2c2ncccc12	–	0.79µM	-92	?	-95	–
O=C(O)c1c2c(nc3ccc(S(=O)(=O)N4CCC(C(=O)NCc5ccccc5)CC4)cc13)CCCC2	·	·	-73	·	–	·
CCCCCCCCCCCCCCCC[n+]1ccccc1	·	·	–	0.708µM!	–	·
Cc1cc(C)n(CCC(=O)N/N=C/c2ccccc2O)n1	–	–	?	?	–	–
CCCCCCCCCCCCCCCC[n+]1ccc(C(N)=O)cc1	–	–	–	–	–	–
CCn1c(SCC(=O)N2CCN(c3ccccc3)CC2)nnc1-c1c[nH]c2ccccc12	–	–	–	7.9µM	–	–
CN(Cc1ccccc1F)C(=O)CCNC(=O)c1ccc(C(C)(C)C)cc1	–	–	–	–	–	–
O=C(c1ccncc1)N(c1ccc(N2CCOCC2)cc1)C(c1ccccc1)c1nc2ccccc2[nH]1 (centres undefined)	·	·	–	·	–	·
O=c1c2ccccc2oc2ccc(C#CC3(O)CCCCC3)cc12	·	·	–	2.8µM	–	·
O=C(CSc1nc2nc(-c3cccs3)cc(C(F)(F)F)c2c(=O)[nH]1)Nc1ccc(F)c(F)c1	–	28.2µM	–	–	–	–
O=C(OCc1cn([C@@H]2CN(C(=O)c3cccs3)[C@@H](c3ccc(Cl)cc3)C[C@H]2O)nn1)c1ccccc1	·	·	–	·	–	·
COC(=O)[C@]12CCCCC=C1N(Cc1ccccc1)C(=O)[C@H](CC(=O)N1CCCC1)C2	·	·	–	·	–	·
COc1cccc(CN2CCNC(=O)C2CC(=O)NCCn2ccc3ccccc32)c1OC (centres undefined)	–	–	–	–	·	–
CCc1ccccc1NC(=O)Cn1nnc(C(=O)NCc2cccc(OC)c2)c1N	–	·	–	4µM	·	–
COc1ccc(CC(N)c2csc(Nc3ccccn3)n2)cc1 (centres undefined)	·	·	-88	·	-92	·
CCOC(=O)Nc1ccc2c(c1)C(=NO)c1ccccc1-2	·	·	–	–	–	·
COc1ccc(-c2ccc(C3C(C#N)=C(N)Oc4n[nH]c(C)c43)o2)cc1 (centres undefined)	–	–	?	·	-66.9	–
O=[N+]([O-])c1nn(-c2ccc3c(c2)OCCO3)n(O)c1=NC1CCN(Cc2ccccc2)CC1	–	·	–	4.5µM	·	–
SMILES	Eya2 phos inh	L3MBTL1 inh	Six1-Eya2 blk	uPA generation	CtBP-E1A inh	USP2a block
CC(N)c1csc(Nc2ncccn2)n1 (centres undefined)	·	·	-84	·	-88	·
O=S1(=O)c2ccc(Br)cc2N2CCC[C@@H]2CN1Cc1ccc(Cl)cc1	·	·	–	?	–	·
Cc1cc(-n2c(SCC(=O)Nc3ccc(Br)cc3)nc3n[nH]c(C)c3c2=N)ccc1Cl	–	·	–	–	–	–
CC(NC(=S)Nc1ccccc1Cl)C(c1cccs1)N1CCCC1 (centres undefined)	–	–	–	–	–	–
O=C(NN=Cc1ccccc1O)C1CC1	·	·	?	–	?	·
C=CCNC(=O)c1ccc2c3n(nc2c1)-c1ccccc1CO3	–	·	–	1.41µM	–	–
Cc1cc(C)n(CCC(=O)N/N=C/c2ccc(O)cc2O)n1	–	–	-85.9	–	-69.3	–
CCCCN(C(=O)c1ccc(N(C)S(=O)(=O)c2ccc(C)cc2)cc1)c1c(N)n(CCCC)c(=O)[nH]c1=O	–	–	–	–	–	–
COC(=O)C[C@H]1N(S(=O)(=O)c2ccc(C)cc2)C(C(C)C)CC1(C(=O)OC)C(=O)OC (some centres undefined)	·	·	–	·	–	·
O=C(CSc1nc(-c2ccc(F)cc2)nc2c1Cc1ccccc1O2)Nc1ccc(C(=O)O)cc1	–	5µM	–	–	–	–
Cc1cc(C)n2nc(SCC(=O)NC(=O)c3ccccc3)nc2n1	–	–	–	–	–	–
c1ccc2c(c1)nc(N1CCOCC1)c1nnnn12	–	–	–	–	–	–
Cc1cc(N)c2ccccc2[n+]1CCCCCCCCCC[n+]1c(C)cc(N)c2ccccc21	–	·	·	·	·	·
COc1ccc(C(=O)NCCCC2CCCC2)cc1OC1CCN(C(C)C)CC1	·	·	–	·	–	·
CN(C)C(=O)c1cccc(-c2cnc3c(NC=O)cc(-c4ccc(N(C)C)cc4)cn23)c1	·	·	–	·	–	·
CC1CCCCN1C(=O)C1CCN(c2nc(-c3ccccc3)nc3c2CCC3)CC1 (centres undefined)	–	·	–	–	–	–
CC1C=CC=CC=CC=CC=CC=CC=CC(OC2OC(C)C(O)C(N)C2O)CC2OC(O)(CC(O)CC(O)C(O)CCC(O)CC(O)CC(=O)OC(C)C(C)C1O)CC(O)C2C(=O)O (centres undefined)	·	·	-75	–	–	·
COc1cc(OC)cc(C(=O)NNC(=O)CN2C(=O)NC3(CCCC3)C2=O)c1	–	–	–	–	–	–
O=C(O)c1cccc(Cn2c(Cl)c(/C=N/NC(=O)c3ccc(O)cc3)sc2=O)c1	–	·	?	–	-67	–
O=Nc1c(O)c2ccccc2c2ccccc12	·	·	–	5.6µM	–	·
Clc1ccc(-c2cn3ccccc3n2)cc1	–	–	–	8.91µM	–	–
Cc1c(NC(=S)N/N=C/c2ccc(O)cc2)c(=O)n(-c2ccccc2)n1C	–	–	–	–	–	–
O=C(O)c1cccc(N/N=C/c2ccc(OC(F)(F)F)cc2)c1	–	·	–	–	–	–
C=CC(C)(C)c1c2occc2c(O)c2ccc(=O)oc12	–	–	–	–	–	–
